Nrf2 block: inhibitors of Nrf2 signaling. A549 ARE-Fluc reporter, luciferase luminescence, 18-24 h. Potency, µM (series often up to 46 µM), without a hit: at the top dose activity change, negative = inhibition, hits mostly inhibitors. hit rate 2.1% among 360,000. AID 504444; further: potency means the concentration at half of the fitted maximal effect; nearly all actives have a fitted effect of over 60% in size
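A549 ARE_Fluc cells (5000/well, 5% FBS OPTI-MEM) pre-incubated 2 h, then treated with compounds 18-24 h at 37C/5% CO2 in concentration-response. CellTiter-Fluor viability read first; BugLite luciferase luminescence after 15 min at room temperature gives Nrf2 activity.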
A549 viability: kills or reduces viability of A549 cells in Nrf2 counter-screen; Potency, µM (top dose mostly 46 µM), for the others: at the top dose activity change, negative = cytotoxicity, most hits filed as inhibitors; A549 ARE-Fluc cells, CellTiter-Fluor viability, 18-24 h; hit rate 0.16% among 390,000; AID 504648; further: potency means the concentration at half of the fitted maximal effect
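A549 ARE-Fluc cells in 5% FBS OPTI-MEM, 5000 cells/well, rested 2 h then exposed to compounds in concentration-response for 18-24 h at 37 °C. Viability by CellTiter-Fluor fluorescence (Ex 405/Em 525) after 30 min; luciferase luminescence (BugLite, 15 min, RT) read afterwards.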
Giardia kill: kills Giardia lamblia; hit rate 0.15% among 340,000; activity change, % at 7.66 µM, hits read low; Giardia lamblia trophozoite viability; in the data active means activity change below about -80%; inconclusive means between about -30% and that limit;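 further: parasites exposed to compound for two days anaerobically before the ATP read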
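Giardia trophozoites, 100 cells per well, were exposed to compounds for 48 hrs at 37 deg C under anaerobic conditions; viability was then read as ATP content by bioluminescence after 15-30 min at room temperature.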
KB-3-1 cytotox: KB-3-1 parental cell cytotoxicity; KB-3-1 viability, CellTiter-Glo ATP luminescence, 72 h; AID 1347075; Potency, µM (series often up to 46.1 µM), actives largely listed as cytotoxic; hit rate 1.4% among 400,000; further: potency means the concentration at half of the fitted maximal effect; nearly all actives have a fitted effect of over 60% in size
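Parental KB-3-1 adenocarcinoma cells in phenol-red-free DMEM with 10% FBS were pin-treated with compounds at several concentrations, incubated 72 h at 37 °C, and viability read by CellTiter-Glo luminescence; concentration-effect curves were fitted after normalization.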
KB-V1 cytotox: KB-V1 MDR subline cytotoxicity; hit rate 3.4% among 400,000; KB-V1 MDR cells viability, CellTiter-Glo, 72 h; AID 1347076; Potency, µM (doses to about 46.1 µM), actives largely listed as cytotoxic; further: potency means the concentration at half of the fitted maximal effect; nearly all actives have a fitted effect of over 60% in size
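Readout: CellTiter-Glo luminescence, 10 min after addition. Cells: KB-V1 MDR subline, 72 h at 37 degrees C with compound. Analysis: corrected, normalized data fitted to concentration-effect curves.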
PI4K2A block: blocks human PI4K2A kinase activity. Q9BTU6. purified PI4K2A, ADP-Glo luminescence, 1 h; stronger effect = lower value. activity change, negative = inhibition, % at 76.9 µM. hit rate 0.13% among 420,000. AID 1346378; in the data active means activity change below about -50%; inconclusive means mostly about -30% to -49%;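 further: -100% = wells without enzyme as full effect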
Target sequence (Q9BTU6 whole entry, looked up): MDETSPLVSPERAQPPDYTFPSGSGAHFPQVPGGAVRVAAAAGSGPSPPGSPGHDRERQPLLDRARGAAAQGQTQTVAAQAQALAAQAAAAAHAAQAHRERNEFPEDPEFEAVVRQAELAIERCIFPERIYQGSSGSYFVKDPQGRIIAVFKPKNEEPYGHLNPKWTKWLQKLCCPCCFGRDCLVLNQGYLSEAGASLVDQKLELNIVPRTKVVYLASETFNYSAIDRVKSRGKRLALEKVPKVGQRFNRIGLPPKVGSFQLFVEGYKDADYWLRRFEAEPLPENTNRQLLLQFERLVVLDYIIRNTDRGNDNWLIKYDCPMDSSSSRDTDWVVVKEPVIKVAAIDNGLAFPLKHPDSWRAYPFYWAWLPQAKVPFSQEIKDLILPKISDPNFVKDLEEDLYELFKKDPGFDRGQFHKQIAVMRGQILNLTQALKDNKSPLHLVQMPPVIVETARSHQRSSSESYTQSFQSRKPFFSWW
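Compounds are screened against recombinant PI4K2A using PI as substrate and ATP, the latter dispensed at 300 microM. Reactions run one hour at ambient temperature before ADP-Glo detection; full inhibition defined by wells lacking enzyme.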
Numbers without * were called inactive; i = inactive; ? = inconclusive; / = not tested or not shown. Sampled rows, rich in hits. Any-hit rate of the full collection: about 5.7%. Unless noted, the call rests on the fitted dose curve; in most records, active means well fitted curve in the direction sought with a large enough effect; inconclusive means small, poorly fitted or top-dose-only effect, or another doubt; inactive means no such curve, though single readings can be large; an effect the other way counts as inactive or inconclusive. Unless noted, on the % scale 0 is the no-effect control and ±100 the full control effect.

SMILES	Nrf2 block	A549 viability	Giardia kill	KB-3-1 cytotox	KB-V1 cytotox	PI4K2A block
O=C(Nc1ncc([N+](=O)[O-])s1)c1ccco1	?	?	-89.6*	i	?	-10.2
O=C(CSc1ccc(-c2ccncc2)nn1)N1CCN(c2ccccc2)CC1	-24.3%	2.0%	5.1	i	14.6µM*	-5.5
Cc1ccc(NC(=O)c2cc(C(=O)c3cc(Cl)ccc3O)cn(-c3ccc(C)cc3)c2=O)cc1	-3.6%	0.0%	-14.3	?	18.4µM*	-7.6
Cc1cc(C)nc(N2CCCC(C(=O)NCCc3cccc(F)c3)C2)n1 (stereo not given)	/	6.8%	-11.4	i	18.4µM*	2.6
O=C(CSc1nnc(-c2ccccc2)n1-c1ccccc1)NN=C/C=C\c1ccccc1[N+](=O)[O-]	/	/	/	/	/	-2.7
N#Cc1ccccc1OCC(=O)N1CCN(c2ccccc2)CC1	6.9%	0.9%	/	i	i	0.2
Cc1ccc(Cn2nc(C)c(NC(=O)c3cc(-c4ccc(F)cc4)on3)c2C)cc1	-29.7%	-15.0%	/	i	i	0.6
Cc1ccc(-n2[nH]c(C)c(/C=N/c3ccccn3)c2=O)cc1	2.4%	2.5%	-2.4	?	i	-0.6
Cc1cccc(C)c1NC(=O)c1c(C)nn(-c2ccccc2)c1Cl	-12.7%	-12.7%	-17.4	i	14.6µM*	-0.3
CN=C1S/C(=C\c2ccc(N3CCCC3)c(F)c2)C(=O)N1C	?	-14.8%	-10.1	i	?	5.4
COc1ccc(CC(=O)Nc2ccc3nc(Nc4ccc(OC)cc4)cc(C)c3c2)cc1	?	-22.8%	/	?	i	9.7
Cc1ccc(Nc2nc(N)nc(CN3CCN(Cc4ccc5c(c4)OCO5)CC3)n2)cc1Cl	-1.5%	-28.3%	-4.3	20.6µM*	?	1.4
CCCN1CNc2c(c(=O)[nH]c(=S)n2CCc2cc(OC)cc(OC)c2)C1	-5.5%	20.2%	9.6	/	/	/
CCOC(=O)[C@@]12CCCC=C1N(CCc1ccc(Cl)cc1)C(=O)[C@H]2CC(=O)N1CCOCC1	/	/	/	/	/	1.1
CCOC(=O)C1=C(O)/C(=C/c2cn(CC(=O)N3CCCC3)c3ccccc23)SC1=Nc1ccccc1	?	-10.1%	4.0	14.6µM*	i	1.3
Cc1nn(-c2ccccc2)c2sc(C(=O)NCCc3ccccc3)cc12	/	/	/	/	/	-7.3
Cc1cccc(N2CCN(S(=O)(=O)c3ccc4c(c3)NC(=O)C(C)S4)CC2)c1C (stereo not given)	-28.1%	-6.1%	17.1	?	i	-1.8
O=C(c1ccc(Cl)cc1)c1oc2ccccc2c1CS(=O)c1ccc(Cl)cc1 (stereo not given)	?	-4.3%	-6.0	i	20.6µM*	0.5
Cc1ccc(C(=O)Nc2ncc([N+](=O)[O-])s2)cc1	?	-26.6%	-86.5*	?	i	-18.7
Cn1c(=O)c2c(nc(NCCO)n2CCc2ccccc2)n(C)c1=O	?	-4.2%	-3.9	20.6µM*	i	0.4
Cc1ccc(NC(=O)c2nc(C)n(-c3ccc([N+](=O)[O-])cc3)n2)cc1	-8.4%	-15.8%	7.0	i	11.6µM*	0.8
Cc1c(Cl)c([N+](=O)[O-])nn1CC(=O)NCc1cccs1	-0.1%	7.7%	-12.4	i	18.4µM*	-2.7
CCCS(=O)(=O)c1ncc(Cl)c(C(=O)N2CCN(c3ccc(OC)cc3)CC2)n1	/	?	/	/	/	-2.9
Cc1ccc(S(=O)(=O)N2[C@H](c3cccc(Cl)c3)CC(=O)[C@@H]3CN(S(=O)(=O)c4ccccc4C)[C@H](c4ccc(Cl)cc4)C[C@@H]32)cc1	/	/	/	3.66µM*	i	6.5
CC(C)CN1C(=O)C(=O)N(CC(=O)Nc2cc(Cl)ccc2Oc2ccccc2)C1=O	23.1µM*	?	11.1	?	?	-1.2
SMILES	Nrf2 block	A549 viability	Giardia kill	KB-3-1 cytotox	KB-V1 cytotox	PI4K2A block
CC(=O)c1cccc(NC(=O)C2Cc3c(-c4cccc(C(C)=O)c4)ccnc3O2)c1 (stereo not given)	/	/	/	i	20.6µM*	0.4
CCc1nnc(NC(=O)c2ccc(S(=O)(=O)N(C)Cc3ccccc3)cc2)o1	7.31µM*	-24.7%	?	?	3.66µM*	0.9
COc1cc(/C=N/Nc2ncc(C(F)(F)F)cc2Cl)cc(OC)c1OC	?	12.0%	5.1	i	?	-6.1
Cn1c(SCC(=O)N2CCCc3ccccc32)ncc(C(=O)Nc2ccccc2)c1=O	/	14.9%	/	/	/	0.1
COc1ccc(/C=C/S(=O)(=O)NCC(C)C)c(CNC(=O)OC(C)(C)C)c1	/	/	/	/	/	1.6
CCn1c(SCC(=O)N2CCCc3ccccc32)nc2ccccc2c1=O	-28.7%	-10.8%	2.9	i	10.3µM*	4.7
C=CCc1c(C)nc(-c2ccccc2)nc1N/N=C/c1ccccc1	?	4.7%	-3.8	i	i	0.2
COc1ccc2c(c1)CC/C(=C\Nc1ccc3c(c1)OCO3)C2=O	17.8%	?	-13.8	i	i	-3.4
C=CCN(CC#Cc1ccccc1)Cc1ccc(OC)cc1	/	/	/	/	/	4.1
O=C(Nc1ccc(-c2nc3ccccc3[nH]2)cc1)c1ccc(Oc2ccccc2)cc1	/	/	/	i	i	/
CCOC(=O)[C@]12CCCC=C1N(Cc1cccc3ccccc13)C(=O)[C@H](CC(=O)N1CCSCC1)C2	/	/	/	i	18.4µM*	-0.7
Cc1ccc(NC(=O)Cn2nnc(-c3ccccc3NC(=O)c3cccs3)n2)cc1	?	?	4.7	1.03µM*	1.3µM*	-1.3
O=[N+]([O-])c1cncc2[nH]cnc12	/	/	/	/	/	-3.5
CCCC1CCC2(CC1)CCC2OC(=O)Nc1ccc(F)cc1 (stereo not given)	/	/	/	/	/	3.5
Clc1cc(Cl)cc(CNC2CCC23CCCCC3)c1 (stereo not given)	/	/	/	/	/	-0.2
COC(=O)CN1C(=O)CSc2ccc(S(=O)(=O)Nc3ccc(C)c(Cl)c3)cc21	-30.6%	11.4%	/	/	/	-7.1
COc1cc(/C=C(/NC(=O)c2ccccc2)C(=O)Nc2ccccc2)c([N+](=O)[O-])cc1OC	?	-4.5%	5.8	i	16.4µM*	-3.8
Cc1ccc(-c2nc3ccccc3o2)cc1NC(=O)C(C)Oc1ccccc1 (stereo not given)	/	/	/	i	i	/
Cc1ccc(-n2nc(C)c(NC(=O)CCl)c2C)cc1C	?	?	-16.4	9.2µM*	16.4µM*	8.7
O=C(CNC(=O)C1CCCCC1)OCC(=O)c1ccc([N+](=O)[O-])cc1	?	-1.7%	82.7	i	i	/

Source: PubChem
